Data published in PubChem BioAssay (Tox21).
Records with an inconclusive call do not appear. Entries that show only a call come without a potency. Values without a mark were called inactive. Active and inactive are the calls of the source. Calls follow the shape of the dose curve; as a rule, active = well fitted curve in the direction sought with a large enough effect in the repeat runs; inconclusive = weak or mixed curves; inactive = no such curve, though single readings can be large; an effect the other way counts as inactive or inconclusive.

Assays:
[1] = biological target: Cytochrome P450 1A2 (Homo sapiens) (UniProt P05177); assay: Cytochrome P450 Family 1 Subfamily A Member 2 (CYP1A2) small molecule antagonists: luciferase reporter qHTS assay (AID 1671199); also: potency is read from the fitted curve at half-maximal effect; as to activity change, negative = inhibition: series mostly up to about 120 µM
Sequence of Cytochrome P450 1A2 (Homo sapiens) (P05177 whole entry, looked up): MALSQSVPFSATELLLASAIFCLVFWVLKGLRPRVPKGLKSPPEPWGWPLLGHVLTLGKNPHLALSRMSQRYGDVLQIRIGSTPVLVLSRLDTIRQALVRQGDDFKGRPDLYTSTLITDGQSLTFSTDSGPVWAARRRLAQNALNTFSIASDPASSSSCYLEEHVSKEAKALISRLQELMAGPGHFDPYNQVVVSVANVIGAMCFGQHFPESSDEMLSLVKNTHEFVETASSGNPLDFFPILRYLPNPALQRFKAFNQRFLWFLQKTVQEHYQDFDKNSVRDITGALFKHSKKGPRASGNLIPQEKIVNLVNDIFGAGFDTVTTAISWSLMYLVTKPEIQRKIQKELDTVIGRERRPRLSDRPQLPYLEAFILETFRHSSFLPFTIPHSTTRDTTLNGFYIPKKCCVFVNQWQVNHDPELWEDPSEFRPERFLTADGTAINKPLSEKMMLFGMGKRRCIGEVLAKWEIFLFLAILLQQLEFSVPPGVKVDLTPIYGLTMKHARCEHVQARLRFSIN
How it was run: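 Signal from luciferin formed by CYP1A2 from a proluciferin substrate is read as luminescence, expressed in relative luminescence units. Compounds sit with enzyme 10 min, NADPH-driven reaction runs 1 h, all at room temperature.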

[2] = biological target: Cytochrome P450 3A4 (Homo sapiens) (UniProt P08684); assay: Cytochrome P450 Family 3 Subfamily A Member 4 (CYP3A4) small molecule antagonists: luciferase reporter qHTS assay (AID 1671201); also: potency is read from the fitted curve at half-maximal effect; as to activity change, negative = inhibition: series mostly up to about 120 µM
Sequence of Cytochrome P450 3A4 (Homo sapiens) (P08684 whole entry, looked up): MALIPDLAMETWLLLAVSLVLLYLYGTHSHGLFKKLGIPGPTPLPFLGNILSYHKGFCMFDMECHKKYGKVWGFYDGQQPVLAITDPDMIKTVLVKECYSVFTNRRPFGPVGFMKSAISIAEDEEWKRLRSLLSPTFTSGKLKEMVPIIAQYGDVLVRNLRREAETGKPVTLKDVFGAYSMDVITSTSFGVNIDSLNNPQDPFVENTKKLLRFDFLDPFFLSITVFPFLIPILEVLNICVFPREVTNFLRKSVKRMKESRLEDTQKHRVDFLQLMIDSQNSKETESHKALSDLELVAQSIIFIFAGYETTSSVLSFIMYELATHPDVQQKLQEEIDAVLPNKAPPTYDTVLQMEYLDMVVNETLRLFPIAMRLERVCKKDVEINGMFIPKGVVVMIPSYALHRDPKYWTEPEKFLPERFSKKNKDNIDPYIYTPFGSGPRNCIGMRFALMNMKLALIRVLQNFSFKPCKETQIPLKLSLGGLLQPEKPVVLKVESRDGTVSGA
How it was run: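 Inhibition of CYP3A4 is measured as loss of light: the enzyme converts a proluciferin substrate to luciferin, detected luminescently. Reaction ran 1 h at room temperature with NADPH regeneration after a 10 min compound preincubation.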

[3] = biological target: Voltage-gated inwardly rectifying potassium channel KCNH2 (Homo sapiens) (UniProt Q12809); assay: Human Ether-a-go-go-Related Gene (hERG) channel small molecule antagonists: fluorescence cell-based qHTS assay (AID 1671200);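 also: hERG-expressing U2OS cells given a thallium stimulus after FluxOR II dye loading; series mostly up to about 77 µM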
Sequence of Voltage-gated inwardly rectifying potassium channel KCNH2 (Homo sapiens) (Q12809 whole entry, looked up): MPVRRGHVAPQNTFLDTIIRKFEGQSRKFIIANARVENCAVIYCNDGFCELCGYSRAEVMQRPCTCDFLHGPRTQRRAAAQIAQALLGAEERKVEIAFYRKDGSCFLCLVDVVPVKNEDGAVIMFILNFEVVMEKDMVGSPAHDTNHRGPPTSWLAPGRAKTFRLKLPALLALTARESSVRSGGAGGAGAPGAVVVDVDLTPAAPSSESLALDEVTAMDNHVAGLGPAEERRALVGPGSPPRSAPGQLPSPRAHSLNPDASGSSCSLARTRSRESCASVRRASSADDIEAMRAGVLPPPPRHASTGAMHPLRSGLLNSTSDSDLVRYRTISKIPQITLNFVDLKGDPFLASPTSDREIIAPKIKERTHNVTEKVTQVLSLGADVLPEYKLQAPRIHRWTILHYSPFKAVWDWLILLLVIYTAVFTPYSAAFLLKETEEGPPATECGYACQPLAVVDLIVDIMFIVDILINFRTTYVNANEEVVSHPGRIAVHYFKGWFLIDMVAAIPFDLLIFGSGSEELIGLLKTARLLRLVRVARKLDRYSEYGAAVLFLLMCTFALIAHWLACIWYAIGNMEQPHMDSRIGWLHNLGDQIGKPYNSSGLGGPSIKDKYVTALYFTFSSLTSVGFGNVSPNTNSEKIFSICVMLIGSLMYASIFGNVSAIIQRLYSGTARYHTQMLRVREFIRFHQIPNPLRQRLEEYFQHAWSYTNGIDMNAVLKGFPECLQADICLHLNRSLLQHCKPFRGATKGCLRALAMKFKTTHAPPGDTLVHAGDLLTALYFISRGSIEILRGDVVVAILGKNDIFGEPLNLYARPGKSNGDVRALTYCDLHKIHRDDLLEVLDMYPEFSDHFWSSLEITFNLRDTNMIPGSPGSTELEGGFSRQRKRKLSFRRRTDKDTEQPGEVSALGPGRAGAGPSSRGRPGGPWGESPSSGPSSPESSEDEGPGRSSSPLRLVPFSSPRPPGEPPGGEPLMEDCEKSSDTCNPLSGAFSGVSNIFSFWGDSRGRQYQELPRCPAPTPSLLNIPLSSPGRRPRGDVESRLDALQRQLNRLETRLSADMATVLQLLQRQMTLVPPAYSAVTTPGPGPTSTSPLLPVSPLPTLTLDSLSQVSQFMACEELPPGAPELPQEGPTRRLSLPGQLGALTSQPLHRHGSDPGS
How it was run: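 Quantitative HTS in hERG-U2OS cells: thallium entry through the channel reports activity, read as continuous 480/540 nm fluorescence over 2 min after stimulus addition.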
Also: nearly all actives have a fitted effect of over 50% in size.

CCC(C)c1cc(C(C)(C)C)c(O)c(C(C)(C)C)c1 (centres undefined)
Potency [1]: 62.1 µM (active)
Potency [2]: 19.6 µM (active)

Cc1cc(N)c2cc(NC(=O)Nc3ccc4nc(C)cc(N)c4c3)ccc2n1
Potency [3]: inactive

C=CC(=O)OCCOCCOCCOCCOC(=O)C=C
Potency [3]: inactive

CCCCCCCC#N
Potency [3]: inactive
Potency [2]: inactive

CCCCCCCN
Potency [2]: inactive

NCC(=O)O
activity change, negative = inhibition [3]: 0.344% [at 15.8 µM]

CO[C@@H]1[C@H](OC(=O)/C=C/C=C/C=C/C=C/C(=O)O)CC[C@]2(CO2)[C@H]1[C@@]1(C)O[C@@H]1CC=C(C)C
Potency [3]: inactive

CCC(C)O (centres undefined)
Potency [3]: inactive

CCCCCCCCCCCCN1CCCCCC1=O
Potency [3]: inactive
Potency [2]: inactive

C#C[C@]1(O)CC[C@H]2[C@@H]3CCc4cc(OC5CCCC5)ccc4[C@H]3CC[C@@]21C
Potency [3]: inactive

O=C1c2ccccc2S(=O)(=O)N1CCCCN1CCN(c2ncccn2)CC1
Potency [1]: inactive
Potency [2]: inactive

CC(CC=O)c1ccccc1 (centres undefined)
Potency [3]: inactive
Potency [2]: 20 µM (active)

CC(=O)[O][Al]
Potency [3]: inactive

CCCCO
Potency [3]: inactive

C=C1[C@H]2CC[C@@H]3[C@H]2C(C)(C)CCC[C@]13C
Potency [3]: inactive
Potency [2]: inactive

CCCCCCCCCCCCCCCCCCOS(=O)(=O)O
Potency [3]: inactive
Potency [2]: inactive

CCCCCCc1ccc(-c2ccc(C#N)cc2)cc1
Potency [1]: 31.2 µM (active)
Potency [2]: inactive

C/C(=C(\CCOP(=O)(O)O)SC(=O)c1ccccc1)N(C=O)Cc1cnc(C)nc1N
activity change, negative = inhibition [3]: 1.89% [at 6.97 µM]

O=C(NCC1CN(c2ccc(N3CCOCC3=O)cc2)C(=O)O1)c1ccc(Cl)s1 (centres undefined)
Potency [2]: inactive

CCOc1ccc(O)cc1
Potency [3]: inactive
Potency [2]: inactive
